Screens from PubChem BioAssay.
DT40 TDP1 CPT: DT40-hTDP1 cell growth loss with CPT | 420,000 tested, 12% active | Potency, µM (doses to about 46.2 µM), inactives show at the highest dose activity change, negative = growth inhibition, hits mostly inhibitors | chicken DT40 Tdp1-/-;hTDP1 cells + 20 nM CPT, ATP luminescence, 48 h; also: potency is read from the fitted curve at half-maximal effect; nearly all actives have a fitted effect of over 55% in size
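Chicken DT40 Tdp1-/- cells stably complemented with human TDP1 were seeded at 400 cells/well in medium containing 20 nM camptothecin, exposed to pin-transferred compounds, and grown at 37 °C for at least 48 hr. Viability was read as ATP luminescence.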
TDP1 inh: inhibitors of human tyrosyl-DNA phosphodiesterase TDP1; Potency, µM (series often up to 130 µM), inactives show at the top dose activity change, negative = inhibition, hits mostly inhibitors; recombinant TDP1, AlphaScreen DNA substrate cleavage; Q9NUW8; AID 485290; 350,000 tested, 0.28% active; also: potency is read from the fitted curve at half-maximal effect; nearly all actives have a fitted effect of over 40% in size
Target sequence (Q9NUW8 whole entry, looked up): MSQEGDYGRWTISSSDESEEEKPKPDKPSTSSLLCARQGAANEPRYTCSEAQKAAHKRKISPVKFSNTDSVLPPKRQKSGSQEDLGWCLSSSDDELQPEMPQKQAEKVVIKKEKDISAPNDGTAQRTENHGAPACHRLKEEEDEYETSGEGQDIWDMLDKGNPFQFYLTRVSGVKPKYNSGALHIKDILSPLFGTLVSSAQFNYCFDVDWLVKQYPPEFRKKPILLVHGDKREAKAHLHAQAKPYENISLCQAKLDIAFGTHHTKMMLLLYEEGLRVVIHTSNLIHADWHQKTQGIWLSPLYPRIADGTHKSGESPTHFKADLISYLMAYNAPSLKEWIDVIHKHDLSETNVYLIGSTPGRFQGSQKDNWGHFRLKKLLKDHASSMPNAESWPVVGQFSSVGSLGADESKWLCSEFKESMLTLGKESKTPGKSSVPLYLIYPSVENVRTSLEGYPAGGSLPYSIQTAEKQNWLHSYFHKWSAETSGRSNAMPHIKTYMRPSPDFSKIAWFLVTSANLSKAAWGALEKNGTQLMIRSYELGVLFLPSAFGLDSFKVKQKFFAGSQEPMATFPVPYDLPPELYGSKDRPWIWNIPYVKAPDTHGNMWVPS
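Recombinant E. coli-expressed Tdp1 (1 nM) preincubated with compound 15 min at RT, then 5'-biotin/3'-phosphotyrosine-FITC DNA substrate (15 nM) added for 5 min. AlphaScreen beads (10 ug/ml) added, 10 min RT; tyrosine-FITC cleavage read as signal loss.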
DT40 TDP1 no CPT: qHTS for Inhibitors of human tyrosyl-DNA phosphodiesterase 1 (TDP1): qHTS in cells in absence of CPT. DT40 Tdp1-/- hTDP1 cells, no CPT, ATP luminescence, 48 h. Potency, µM (top dose mostly 46.2 µM), inactives show at the top dose activity change, negative = growth inhibition, actives largely listed as inhibitors. 420,000 tested, 15% active; also: potency is read from the fitted curve at half-maximal effect; nearly all actives have a fitted effect of over 55% in size
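Compound effects on proliferation are scored in DT40 Tdp1-/-;hTDP1 cells in the absence of CPT. ATP levels (CellTiter-Glo luminescence) are recorded after a ≥48 hr, 37 °C incubation.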
Six1-Eya2 blk: Six1/Eya2 interaction inhibition; Q15475+O00167; AlphaScreen GST-Six1/His-Eya2 binding, biochemical; stronger effect = lower value; activity change, % (no concentration beside the values); 360,000 tested, 0.56% active; in the data active = activity change below about -65%; inconclusive = mostly about -30% to -63%
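Compounds are tested against tagged Six1 and Eya2 proteins bridged by glutathione donor and nickel acceptor beads; after a one-hour incubation at 37 °C without light, AlphaScreen emission is recorded.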
IL-1B inflam inh: inflammasome signaling inhibition, IL-1 beta readout; activity change, % at 57.5 µM; AID 743279; THP-1 LPS/ATP IL-1B secretion, AlphaLISA, 16 h; stronger effect = lower value; 360,000 tested, 4.7% active; in the data active = activity change below about -50%; inconclusive = mostly about -30% to -49%
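Secreted IL-1B measured by AlphaLISA bead assay after 16 h compound exposure of THP-1 cells; compounds (final up to 57.5 uM) added 1 h before LPS (250 ng/mL) and ATP (1.25 mM) stimulation; lower signal means less secretion.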
CtBP-E1A blk: inhibitors of CtBP/E1A interaction | AlphaScreen GST-E1A/His-CtBP binding, 1536-well; stronger effect = lower value | activity change, % (concentration not given with the values) | 340,000 tested, 0.49% active; in the data active = activity change below about -65%; inconclusive = mostly about -30% to -63%
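Steps: dispense buffer (Tris pH 8.0, NaCl 300 mM, TCEP 1 mM, BSA, Tween 20); add 5X protein mix (GST-E1A, His-CtBP, 125 nM each); pin 23 nL compound; 2 h at 37 °C, dark; add 5X beads (50 ug/mL); 1 h; read.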
* = called active by the depositor; ? = inconclusive; nt = not tested or not shown. An excerpt weighted towards active compounds, which were near 18% of everything screened. Unless noted, calls follow the shape of the dose curve; as a rule, active = well fitted curve in the direction sought with a large enough effect; inconclusive = small, poorly fitted or top-dose-only effect, or another doubt; inactive = no such curve, though single readings can be large; an effect the other way counts as inactive or inconclusive. % is scaled to controls: 0 for no effect and ±100 for the full control effect.

SMILES | DT40 TDP1 CPT | TDP1 inh | DT40 TDP1 no CPT | Six1-Eya2 blk | IL-1B inflam inh | CtBP-E1A blk
Cc1ccc(C)c(OCC(O)CN2CCc3ccccc3C2)c1C (stereo not drawn) | 6.51µM* | nt | 3.66µM* | 1.7 | 0.0 | 6.9
CC(=O)c1ccc(Nc2c3c(nc4ccccc24)CCCC3)cc1 | 14.6µM* | 7.0% | 18.4µM* | -2.7 | -0.1 | nt
Cc1ccccc1OC(=O)c1nc(SCc2ccccc2F)ncc1Cl | -7.5% | -2.3% | -11.4% | nt | nt | nt
Cc1ccccc1-c1cc(N(C)C)ncn1 | -9.9% | nt | -0.9% | nt | nt | nt
COc1cccc(NC(=O)CN2C(=O)C3(SCC(=O)N3c3cc(C)cc(C)c3)c3ccccc32)c1 (stereo not drawn) | 18.4µM* | -2.1% | ? | nt | nt | nt
Cc1ccc(C(=O)N(CCc2ccccc2)Cc2ccccc2)cc1S(=O)(=O)N1CCOCC1 | 14.6µM* | nt | 23.1µM* | 2.2 | -21.6 | nt
CCCCN(CCCNC(=O)c1cc(Nc2cccc(SC)c2)nc2ccccc12)Cc1ccccc1 | 6.51µM* | 2.3% | 4.11µM* | nt | nt | nt
Cc1ccc(-c2nc(NC(=O)CSc3nnnn3-c3ccccc3)ns2)cc1 | -13.1% | 2.0% | -23.9% | -10.8 | -5.0 | -0.3
O=C(CN1CCCN(Cc2ccc(F)cc2)S1(=O)=O)NCc1ccccc1Cl | ? | 0.0% | 16.4µM* | nt | nt | nt
COc1cccc(-c2ccc3ncnc(NCc4cnc(C)cn4)c3c2)c1 | 23.1µM* | nt | 14.6µM* | nt | nt | nt
COc1ccccc1CNC(=O)c1cc2cccc3c2n1CC(C)S3 (stereo not drawn) | 20.6µM* | 2.8% | 23.1µM* | nt | nt | nt
CC1(Cc2ccccc2C#N)C(=O)Nc2cc(-c3ccccc3Cl)ccc21 (stereo not drawn) | 23.1µM* | nt | ? | -8.0 | -20.0 | -8.0
CCOC(=O)Cc1csc(NC(=O)c2ccc(F)cc2)n1 | ? | nt | -19.5% | 1.0 | 22.4 | -4.4
CCCN(CCC)C(=O)Cn1c(=O)n(-c2ccc(CC)cc2)c(=O)c2ccc(C(=O)NCCc3ccccc3)cc21 | 11.6µM* | 0.0% | 7.31µM* | nt | nt | nt
c1cc(-c2cnc3cccnn23)c2cccnc2c1 | 9.2µM* | nt | ? | -10.3 | -24.9 | -6.9
CCn1c(CNC(=O)c2ccccc2Cl)cc2ccccc21 | -19.4% | 3.7% | ? | 1.2 | 3.6 | 0.1
Cc1cc(=O)[nH]c(SCC(=O)N2CCC(Cc3ccccc3)CC2)n1 | 2.9% | 2.7% | 6.1% | 11.9 | ? | 10.0
O=C(NC1CCCCCC1)C1CCN(S(=O)(=O)c2cnc[nH]2)CC1 | 12.8% | 5.7% | 2.5% | 0.1 | 5.6 | 0.2
COc1ccc(CN2C(=O)CCC2(C)c2nnnn2-c2c(C)cccc2C)cc1 (stereo not drawn) | ? | nt | ? | -1.3 | 32.6 | 4.0
CCCCCNC(=O)C(c1cccc2ccccc12)n1c(=O)c(-c2ccccc2)nc2ccccc21 (stereo not drawn) | 13µM* | nt | 14.6µM* | 6.2 | 0.0 | -0.9
COc1ccc(S(=O)(=O)Nc2ccccc2C(=O)Nc2nc(-c3ccc(F)cc3)cs2)cc1OC | ? | 8.5% | 16.4µM* | -8.4 | ? | -17.6
COc1ccc(C(c2c(NC(=O)c3ccccc3)sc(C)c2C)N2CCN(CCO)CC2)cc1 (stereo not drawn) | -6.2% | 1.8% | -1.2% | -2.6 | 3.5 | -1.1
Cc1cc(S(=O)(=O)Nc2ccc3oc4c(c3c2)CCCC4)ccc1Cl | 20.6µM* | nt | 23.1µM* | nt | nt | nt
Cc1cc(C)n(CC(C)NC(=O)c2cc(COc3ccc(F)c(F)c3)on2)n1 (stereo not drawn) | ? | nt | 16.4µM* | -5.4 | -6.9 | nt
O=C(CCC(=O)N1CCOc2ccccc21)NCCCc1ccccc1 | 2.8% | nt | -27.2% | 4.6 | -20.3 | 5.4
SMILES | DT40 TDP1 CPT | TDP1 inh | DT40 TDP1 no CPT | Six1-Eya2 blk | IL-1B inflam inh | CtBP-E1A blk
COc1ccccc1N1CCN(C(=O)COc2cc(C)ccc2C)CC1 | ? | 4.5% | 16.4µM* | -3.6 | -3.1 | -6.9
Cn1c2ccccc2c(=O)c2c(=O)n(C3CCCCCC3)c(C3CCCCC3)nc21 | 14.6µM* | 0.6% | 13µM* | 1.8 | 27.7 | 1.3
COc1cc(O)c(CC=C(C)C)c(O)c1C(=O)CCc1ccc(O)cc1 | 20.6µM* | nt | 20.6µM* | -1.2 | 7.8 | -3.3
Cc1oc2ncnc(N3CCOCC3)c2c1C(=O)N1CCN(c2cccc(C(F)(F)F)c2)CC1 | ? | 4.2% | -13.2% | nt | nt | nt
COc1ccc(Cc2nc3ccc(C(=O)NCCCN4CCN(C)CC4)cc3o2)cc1 | ? | -1.8% | ? | nt | nt | nt
COc1ccc(N2CCN(CCCNC(=O)c3nnc(Cc4ccc(F)cc4)o3)CC2)cc1 | 16.4µM* | 1.3% | ? | nt | nt | nt
COc1ccccc1N1CCN(C(=O)c2ccc(COc3cccc4c3OC(C)(C)C4)cc2)CC1 | ? | nt | 16.4µM* | -20.2 | ? | -0.6
COc1cc(OC)nc(NC(=S)NC(=O)c2ccccc2)n1 | -21.2% | 5.4% | ? | -19.7 | 3.4 | -17.7
O=C(NCC(c1ccco1)N1CCN(c2ccccc2)CC1)C(=O)NC1CCCC1 (stereo not drawn) | ? | 0.3% | ? | -0.5 | 3.7 | -1.5
COc1cc(NC(=O)Cn2nc(C(F)(F)F)c3c2CCCC3)cc(OC)c1OC | 23.1µM* | 0.0% | 10.3µM* | -3.9 | -11.8 | -3.0
CN(C)C(=O)c1ccc(NC(=O)COc2ccc([N+](=O)[O-])cc2)cc1 | -15.7% | 0.0% | -21.6% | 7.6 | 0.0 | -14.0
CC(=O)N1CCc2c(sc3c2c(=O)n(-c2ccccc2)c(=O)n3Cc2cccc(C(F)(F)F)c2)C1 | 16.4µM* | 4.9% | 18.4µM* | nt | nt | nt
C[C@H](CO)N1C[C@H](C)[C@@H](CN(C)Cc2ccccc2)Oc2c(NC(=O)C3CCCCC3)cccc2C1=O | ? | 3.8% | ? | -29.7 | -71.7* | -22.6
COc1cccc(NC(=S)NC(=O)/C=C/c2ccc(F)cc2)c1 | -1.2% | nt | 17.8% | 2.3 | ? | -4.9
Cc1c(C)c(C)c(S(=O)(=O)n2[nH]c(=O)c(CCO)c2C)c(C)c1C | 3.4% | 5.5% | ? | 4.7 | -9.8 | nt
Nc1c2c(nc3c1CCCC3)CCCC2 (tested in a mixture with another compound) | 31.4% | 2.4% | -11.7% | -0.8 | 7.3 | -14.3
Cc1cccc(NC(=O)c2cccc(NC(=O)c3ccco3)c2)c1C | -27.6% | nt | ? | 15.2 | ? | -1.6
O=C(Nc1ccc2c(c1)OCO2)C1Cc2c(-c3cccnc3)ccnc2O1 (stereo not drawn) | -23.3% | nt | ? | -0.5 | 33.8 | 0.9
CC(=O)Nc1ccc(-c2ccnc3c2CC(C)(C(=O)Nc2ccccc2)O3)cc1 (stereo not drawn) | 20.6µM* | nt | 18.4µM* | -10.5 | -23.8 | -11.4
